The text below walks through data of PubChem BioAssay AID651821 (The Scripps Research Institute Molecular Screening Center, 2012).

By inhibition is commonly meant the relative decrease from the control value, in per cent.

About 4,700 (1.3%) of roughly 370,000 compounds were called active. The sample holds actives, similar compounds and a random draw of the others, so the mix is not that of the screen. Unmarked numbers belong to inactive results.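 Rule for the calls: active = inhibition above the plate cutoff, the mean of all test compounds on that plate plus 3 SD (cut at about 35% in these data); inactive = the rest.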

This assay can be described thus: binders of r(CAG) RNA repeats, primary screen, biochemical, fluorescence (AID 651821).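 Note: 0% = DMSO alone and 100% = 100 µM mitoxantrone as full dye displacement; higher means more dye released from RNA so lower well fluorescence.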 As to conditions: r(CAG) RNA repeat, TO-PRO-1 dye displacement fluorescence; at 3 µM; hits give high values.
Take `Cc1ccc(NC(=O)Cc2cccc(F)c2)c(S(=O)(=O)N2CCOCC2)c1`: the inhibition was -0.87%.
With `CC(=O)c1ccc(Nc2nc(C(N)c3ccccc3Cl)cs2)cc1` (configuration not stated), the inhibition is 2.58%.
Under `CC(c1ccc(N)cc1)c1cn(C)c2ccccc12` (configuration not stated) stands 7.15%.
On to `CCN1C(=O)N[C@@H]2C[C@H](C(=O)N3CCCC3)[C@H](C)[C@H](c3ccccc3)C[C@@H]21`, for which the inhibition was 1.47%.
Take `Cc1ccc(S(=O)(=O)N(C)C)cc1NC(=O)/C=C/c1cccs1`: the inhibition is 0.22%.
For `Cc1ccc(S(=O)(=O)NNC(=O)/C=C/c2cccc(F)c2)cc1`, the inhibition was 3.74%.
For `C[C@@H]1CN([C@@H](C)CO)S(=O)(=O)c2ccc(-c3ccc(C(=O)N(C)C)cc3)cc2O[C@@H]1CN(C)Cc1ccccc1C(=O)O`, the inhibition is 3.43%.
With `COc1ccc(Br)c2c1C(=O)CC2`, the inhibition is -1.62%.
The value for `CCC(C(=O)Nc1ncccn1)(C(F)(F)F)C(F)(F)F` was -0.05%; that for `COc1ccc(NC(=O)C(c2ccncc2)n2c(=O)c(-c3cc4ccccc4[nH]3)nc3ccccc32)cc1` (configuration not stated) was 19.9%; that for `Cc1[nH]c2ccccc2c1CC(=O)Nc1ccc(Nc2cccnc2)c(-c2cccc(Cl)c2)c1` was 14.1%.
On to `CCOC(=O)[C@]12CCCCC/C=C\1N(Cc1ccc(OC)cc1)C(=O)[C@H]2CC(=O)NCCCN1CCCC1=O`, for which the inhibition is 0.52%.
Under `CCCCCN1CCCCC(NC(=O)C(C)CCC)C1=O` (configuration not stated) stands -0.91%; under `CCOC(CNC(=O)C1CCN(S(=O)(=O)c2ccc3nc4c(c(C(=O)O)c3c2)CC(C)CC4)CC1)OCC` (configuration not stated), 25.9%; under `COc1ccc(Cn2cc(COC(=O)N(C)Cc3ccccc3)nn2)cc1`, -0.97%.
The value for `Cc1ccc(/C=C/C(=O)Nc2ccc([N+](=O)[O-])c(NC(=O)/C=C/c3ccc(C)o3)c2)o1` was 51% (active); that for `CN(C)Cc1ccc(F)cc1Sc1cc(Cl)ccc1Cl` was -7.65%; that for `Cn1c(CNc2nc(-c3ccccc3)cs2)nnc1SCC(=O)c1ccccc1` was 8.83%.
Under `COc1ccc(C(=O)OCCN2CCN(C3CN(Cc4cn(Cc5ccccc5F)nn4)S(=O)(=O)C3)CC2)cc1OC` (configuration not stated) stands 1.05%.
`C=CC1=C(C(=O)O)N2C(=O)[C@@H](NC(=O)/C(=N/OCC(=O)O)c3csc(N)n3)[C@H]2SC1`: the inhibition was 50.2% (active).
Under `COC(=O)Cc1csc(Nc2c(C)n(C)n(-c3ccccc3)c2=O)n1` stands 3.58%; under `Nc1cccc(-c2cncc(N3CCN(Cc4ccccn4)CC3)n2)c1`, 2.15%; under `CC(=O)OCCN1CCCC12CCC(c1ccccc1)CC2` (configuration not stated), 2.02%.
The value for `O=C(O)c1ccccc1/C=N/Nc1ccc(S(=O)(=O)Nc2ccc(Cl)cc2)cc1[N+](=O)[O-]` was 67% (active).
Turning to `Cn1c2c(c(=O)n(C)c1=O)CN(Cc1ccco1)CN2`, the inhibition is -0.1%.
For the compound `CCOc1ccc(Br)cc1S(=O)(=O)Nc1ccc(S(=O)(=O)Nc2cc(C)on2)cc1`, the inhibition is 14.9%.
In the case of `Cc1[nH]c2ccc(S(N)(=O)=O)cc2c1C`, the inhibition was 2.18%.
The value for `CCOC(=O)C1C(C)C(C(C)(C)C)N(S(=O)(=O)c2ccc(C)cc2)C1c1ccccc1` (configuration not stated) was 1.44%.
Under `O=C(CSc1nnc(-c2cccc(Cl)c2)n1Cc1ccco1)Nc1ccc(OCc2ccccc2)cc1` stands 8.04%; under `Cc1ccc([C@@H]2CC=C(C(=O)O)[C@H](c3cccc(Cl)c3)N2S(=O)(=O)c2ccc(C)cc2)cc1`, 77.2% (active).
Under `CC(C)CSc1nnc(-c2cccnc2)n1Cc1ccccc1` stands -1.04%; under `O=C(NC(=S)Nc1ccc(S(=O)(=O)Nc2ncccn2)cc1)c1cccc(Br)c1`, 5.78%; under `CCN(CC(=O)NCc1cccs1)C(=O)c1cccc(S(=O)(=O)Nc2ccccc2OC)c1`, -2.88%.
With `CC(C)(C)c1ccc(CSc2nnc(-c3cccs3)o2)cc1`, the inhibition is -0.86%.
As to `COc1ccc(Cn2ccc3ccc(-c4ccc5ccn(Cc6ccccc6C)c5c4)cc32)cc1`, the inhibition is 15.1%.
Consider `COC(=O)[C@]1(C#N)CC(=O)N(CC2CCCCC2)[C@@H]1c1ccccc1`, for which the inhibition is 0.85%.
On to `OC(c1ccccc1)c1nc(/C=C/c2ccc(C(F)(F)F)cc2)cs1` (configuration not stated), for which the inhibition was 3.22%.
The value for `O=C(Nc1ccc(S(=O)(=O)Nc2nccs2)cc1)c1cc(=O)[nH]c2ccccc12` was 25.9%; that for `CCOC(=O)[C@]12CCCC=C1N(CCCOC)C(=O)[C@@H]2CC(=O)N1CCOCC1` was 0.28%; that for `COc1cccc(-c2nn(-c3ccccc3)cc2/C=C(\C#N)C(=O)NCCCn2ccnc2)c1` was 4.33%.
Take `COc1ccc(Cc2nnc(SCC(=O)Nc3ccc(C)c(Cl)c3)[nH]c2=O)cc1`: the inhibition was 70.4% (active).
The value for `CCOc1ccc(/C=C/C(=O)N(CC)CC(=O)NCc2cccs2)cc1OC` was -8.5%; that for `Nc1ncnc2c1ncn2C1OC(CO)CC1O` (configuration not stated) was 0.74%; that for `COC(=O)c1cccc(NC(=O)CSc2nc(C)cc(=O)[nH]2)c1` was 6.31%.
The value for `CCC(C)n1[nH]c(=O)cc1N` (configuration not stated) was -0.11%; that for `O=C(CCN1CCCCC1)N=Nc1c(O)[nH]c2ccccc12` was 4.74%.
The value for `CCOc1cc(C)ccc1OCc1nnc(SCC(=O)Nc2cccc(C(=O)O)c2)n1-c1ccccc1` was 42% (active); that for `COC(=O)C1=C(C)N(Cc2ccccc2C(F)(F)F)C(=NCC2CC2)NC1c1cccc(Cl)c1` (configuration not stated) was 2.17%; that for `O=C(CSc1nc2ccccc2n1Cc1ccccc1Cl)N/N=C\c1c[nH]c2ccccc12` was 12.2%.
Consider `CN1C(=O)c2cc(NS(C)(=O)=O)ccc2OC[C@@H]2O[C@@H](CC(=O)NCc3ccc(-c4ccccc4)cc3)CC[C@H]21`, for which the inhibition was 4.86%.
The value for `COC(=O)Cc1cc(=O)n(-c2nc3ccccc3s2)[nH]1` was 60.6% (active); that for `CC1(C(=O)NS(=O)(=O)c2ccc(C#N)cc2)CCN1C(=O)CC1CCCC1` (configuration not stated) was 1.94%; that for `COC(=O)c1cc(S(=O)(=O)N2CCN(c3ccccc3C)CC2)cn1C` was 1.46%.
Under `O=C(N/N=C/c1cc(Cl)cc([N+](=O)[O-])c1O)C(O)(c1ccccc1)c1ccccc1` stands 75.8% (active); under `O=C(CN1CCCc2ccccc21)NCc1ccc(F)cc1`, 5.24%.
Under `OC(c1ccccc1)(c1ccccc1)C1CCN(CCCOc2ccc(-c3ccsc3)cc2)CC1` stands 9.5%; under `CCCC[C@H]1C2CC(OC(=O)NCc3ccccc3)C(C2)[C@H]2CCCCN21` (some centres not stated), 2.74%; under `Cc1oc2cc([N+](=O)[O-])c(O)c([N+](=O)[O-])c2c1C(=O)c1ccc(Br)cc1`, 67.6% (active).
Consider `CC1CCN(C(=O)c2ncn3c2C(=O)N[C@@H](C)C3)CC1`, for which the inhibition is 1.9%.
The value for `CN1C(=O)C2CC(O)C(SC3CC4C(=O)N(C)C(=O)C4CC3O)CC2C1=O` (configuration not stated) was 1.65%; that for `O=C(N[C@H](Cc1ccccc1)C(=O)N1CCCN(Cc2cccs2)CC1)[C@H]1O[C@@H](n2ccc(=O)[nH]c2=O)[C@H](O)[C@@H]1O` was 1.68%.
Regarding `C=CCn1c(N)cc(=O)nc1SCC(=O)Nc1cccc2ccccc12`, the inhibition is 3.99%.
Take `CCN1C(=O)[C@@H]2[C@@H]3CN(S(=O)(=O)c4ccccc4C)[C@@H](c4ccc(Cl)cc4)[C@@H]3C(=O)C[C@@H]2C1=O`: the inhibition was 8.04%.
Regarding `COc1ccc(C(=O)CSc2nnc(-c3cnccn3)n2-c2ccc(C)cc2)cc1`, the inhibition is 4.26%.
Regarding `CCC(c1ccc(NC(=O)OC(C)(C)C)cc1)c1cc(OC)cc(OC)c1` (configuration not stated), the inhibition is 3.19%.
Under `C=CCN1[C@@H](Cc2ccccc2)COc2cccc(N3CCSCC3)c2S1(=O)=O` stands 5.53%; under `O=C(CCc1ccccc1Cl)Nc1ccc(S(=O)(=O)Nc2nccs2)cc1`, 44% (active); under `CN(CCc1ccccc1)C(=O)Cn1nc(-c2ccccc2)ccc1=O`, -2.33%.
For the compound `COc1ccc(C(CNC(=O)c2cccc(NS(=O)(=O)c3ccc(C)c(F)c3)c2)N2CCCC2)cc1` (configuration not stated), the inhibition is 2.37%.
The value for `CCCCC(NC(=O)c1cccc(Br)c1)C(=O)O` (configuration not stated) was 0.46%.
Under `CCOc1cc(/C=C2/N=C(c3ccc(C(C)(C)C)cc3)OC2=O)cc(Cl)c1OS(C)(=O)=O` stands 67% (active).
Take `Cc1ccc(CSc2nc3[nH]ncc3c(=O)[nH]2)cc1`: the inhibition was -3.55%.
The value for `O=S1(=O)c2c(NCc3ccco3)cccc2Oc2ccccc2CN1Cc1cn(Cc2cccc(C(F)(F)F)c2)nn1` was 13.6%.
For `Cc1cc(C(=O)N/N=C/c2ccc(O)c([N+](=O)[O-])c2)c(C)n1-c1ccc(F)cc1`, the inhibition was 40.9% (active).
Turning to `COc1ccc(CNC(=O)CCC(=O)Nc2nnc(C(C)C)s2)cc1`, the inhibition was -3.44%.
With `CCc1nnc(NS(=O)(=O)c2ccc(N=Cc3c(C)[nH]n(-c4ccc(C)cc4)c3=O)cc2)s1`, the inhibition was 56.7% (active).
On to `CCOC(=O)c1c(NC(=O)CN2C(=O)NC3(CCC(C)CC3)C2=O)sc(C)c1CC` (configuration not stated), for which the inhibition is -14%.
In the case of `CC(=O)Nc1ccc(C(=O)CSc2nc3ccc(C)cc3[nH]2)cc1`, the inhibition is 14.5%.
In the case of `Cc1c(CCC(=O)N[C@@H](CC(C)C)C(=O)O)c(=O)oc2c(C)c3oc4c(c3cc12)CCCC4`, the inhibition is 38.4% (active).
With `O=C(COC(=O)c1ccc2ncsc2c1)Nc1ccc(Cl)cc1`, the inhibition was 7.21%.
The value for `CCOc1ccccc1Nc1nnc(SCc2ccc(C(=O)OC)o2)s1` was 0.96%.
The value for `Cc1cc(C(=O)Nc2ccc(C)c(S(=O)(=O)N3CCOCC3)c2)c2ccccc2n1` was 5.4%; that for `CSc1nnc(NC(=O)c2nc(S(=O)(=O)Cc3ccc(C)cc3)ncc2Cl)s1` was 42.9% (active).
The value for `O=C(NC1CCCCC1)C(c1cc2ccccc2o1)n1c(=O)c(-c2ccco2)nc2ccccc21` (configuration not stated) was 24.4%; that for `CC(CCN1CCC(C(O)(c2ccccc2)c2ccccc2)CC1)Oc1ccc([N+](=O)[O-])cc1Cl` (configuration not stated) was 2.17%.
As to `CCCCNC(=O)C[C@@H]1C[C@@]2(C(=O)OCC)CCC=C2N(Cc2cccc3ccccc23)C1=O`, the inhibition was 1.85%.
For the compound `NS(=O)(=O)c1ccc(NC2=CC(c3ccc(F)cc3)N(c3ccc(S(N)(=O)=O)cc3)C2=O)cc1` (configuration not stated), the inhibition is 45.7% (active).
